The whole screen tested about 160,000 compounds, of which about 240 (0.15%) were called active. The sample holds actives, similar compounds and a random draw of the others, so the mix is not that of the screen. Values without a mark were called inactive. Cut-off read from the data, not from the text of the source: active = inhibition above about 40%; inactive = the rest.
target: Cyclic GMP-AMP synthase (Mus musculus) (UniProt Q8C6L5); experiment: inhibition of Mus musculus cGAS, primary biochemical chemiluminescence screen (AID 1259399); details: recombinant cGAS, Kinase-Glo ATP depletion luminescence; at 12.5 µM; active compounds read high;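 note: 0% = negative control wells and 100% = reference inhibitor with no enzyme activity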
Sequence (Q8C6L5 whole entry, looked up): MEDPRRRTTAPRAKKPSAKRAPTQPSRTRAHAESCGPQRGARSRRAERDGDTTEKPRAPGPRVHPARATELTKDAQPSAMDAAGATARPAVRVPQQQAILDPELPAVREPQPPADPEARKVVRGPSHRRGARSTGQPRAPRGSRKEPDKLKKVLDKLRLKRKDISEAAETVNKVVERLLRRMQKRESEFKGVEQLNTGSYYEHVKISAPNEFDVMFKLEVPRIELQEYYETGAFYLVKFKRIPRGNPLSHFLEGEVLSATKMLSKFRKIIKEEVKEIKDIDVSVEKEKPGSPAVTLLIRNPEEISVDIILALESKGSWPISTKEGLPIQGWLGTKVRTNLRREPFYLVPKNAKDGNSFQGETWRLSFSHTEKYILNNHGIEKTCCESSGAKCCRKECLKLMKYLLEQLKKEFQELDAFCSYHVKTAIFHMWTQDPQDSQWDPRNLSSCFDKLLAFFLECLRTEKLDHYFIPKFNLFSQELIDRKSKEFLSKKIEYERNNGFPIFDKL

Structure (SMILES) | inhibition
CCOCCCN(CC(=O)N(Cc1ccccc1)Cc1sccc1C)C(=O)c1cccc(Br)c1 | 1.83%
C[N+](C)(CCCCCC[N+](C)(C)CCCN1C(=O)c2cccc3cccc(c23)C1=O)CCCN1C(=O)c2cccc3cccc(c23)C1=O | 75.6% (active)
CC(C)N(C(=O)CN1CCN(C(=O)c2cn(C)cc3c(=O)n(-c4ccccc4)nc2-3)CC1)C(C)C | -8.86%
CCc1nc2ccc(C(=O)N(C)Cc3ccccc3)cn2c1N(C)C(=O)c1cccc(OC)c1 | -0.76%
CNC(=O)CN(Cc1cccc(Br)c1)C1CC1 | -8.9%
COc1ccc(C=C2SC(=S)NC2=O)cc1OC | 28%
CCn1nccc1NC(=O)C1(C)CCN1C(=O)c1sccc1C (centres undefined) | -3.99%
c1cc(C2CCN(C3CCC4(CCNCC4)CC3)CC2)ccn1 | -9.51%
COc1cccc(-c2cc(-c3ccc(C(=O)NCCc4ccc(OC)c(OC)c4)cc3)[nH]n2)c1 | -4.79%
Cc1ccc(OC2(C(=O)N(C)Cc3cc(C4CC4)n[nH]3)CCNCC2)cc1 | -3.33%
COc1ccc(C(C)=O)cc1COc1ccc(C#N)cc1 | -12.7%
CCOC(=O)c1ccccc1NC(=O)CSc1nnc(C)c2cnn(-c3ccccc3OC)c12 | -1.28%
COc1ccc(-n2ccnc(SCc3ccc(C)cc3)c2=O)cc1Cl | -6.1%
Cc1nc(SCC(=O)c2ccc(Cl)cc2)c(C#N)c(C)c1C | -5.06%
COc1cc([N+](=O)[O-])ccc1NC(=O)C(C)Nc1ccc2nc(C)sc2c1 (centres undefined) | -7.43%
Cc1ccc2nc(-c3ccccc3F)c(NC(C)(C)CC(C)(C)C)n2c1 | -1.73%
Cc1cc(=O)[nH]c(SCC(N)=O)c1C#N | 71.9% (active)
O=C(CN1CCCC1Cn1cccn1)NCCc1ccc(F)cc1 (centres undefined) | -4.22%
COc1ccc2[nH]c3c(c2c1)CCN(C(=O)COCc1ccccc1)C3COCc1ccccc1 (centres undefined) | -10.3%
CC(C)(C)c1cc2nc(C(=O)NCCc3ccccn3)cc(-c3ccccc3F)n2n1 | -5%
CN(C)CCNC(=O)c1nn(-c2cccc(C(F)(F)F)c2)c(=O)n(Cc2ccccc2F)c1=O | 1.41%
COc1ncccc1-c1cc2c(cn1)nc(NCc1cccc(C)c1)n2C | -6.3%
O=C1OC(c2ccc(Cl)cc2)=NC1=Cc1ccc(N2CCOCC2)s1 | -5.28%
O=C(Nc1ccc(-c2ccccc2)cc1)N[C@@H](Cc1ccccc1)C(=O)N1CCC(C(=O)N2CCOCC2)CC1 | 1.19%
CCN1CCN(C(=O)c2ccc(CSc3nnc(-c4cccs4)n3CC)cc2)CC1 | -5.22%
CC(C)OCCNC(=O)c1ccc(-c2cc(-c3ccccc3)n[nH]2)cc1 | -2.09%
Cc1ccc(C)c(N2CCN(C(=O)c3cccc(F)c3)C(C)C2=O)c1 (centres undefined) | -1.42%

Structure (SMILES) | inhibition
CC12OC3(CCCCC3)C(C)(OC13CCCCC3)O2 | -2%
COc1ccc(CCN(Cc2ccc(C)o2)C(=O)CN(CCN2CCCC2)C(=O)c2ccccc2C)cc1OC | -4.1%
COc1ccccc1C(=O)N1CCN(c2ccc(F)cc2)C(=O)C1C (centres undefined) | -4.08%
O=C(CCC1CCN(C23CC4CC(CC(C4)C2)C3)CC1)Nc1ccccc1Cl | -11%
CC1(C(=O)Nc2cccc3cccnc23)CCN1C(=O)Cc1ccccc1Cl (centres undefined) | -5.18%
CC1=C(C(=O)OCC(C)C)C23C(=O)c4ccccc4C2(OC(=N)C3C#N)O1 (centres undefined) | -3.99%
Cc1ccc(-c2nc3cc(C)ccn3c2NC(=O)CC(C)C)cc1 | -7.17%
CCCc1cc(C(=O)NC(CC)C2CCCO2)sc1C (centres undefined) | 3.24%
COC[C@H](C)NC(=O)Cc1sc(C)nc1C | -2.6%
CSc1ccc(C(=O)N2CCCC(CO)(CCCc3ccccc3)C2)cc1 (centres undefined) | -6.85%
Cc1ccccc1OCC(=O)N(CCn1cccn1)c1nc2ccccc2s1 | 3%
O=C(O)CN1C(=O)/C(=C\c2ccc(F)c(Br)c2)SC1=S | 49.9% (active)
O=C(NC(c1ccccc1)c1ccc(Cl)cc1)C1CC1(c1ccccc1)c1ccccc1 (centres undefined) | -5.82%
CCCCn1nnnc1CSc1nc(C)c(C)c(C)c1C#N | 0.584%
CCn1c(=O)c(C(=O)NCC2CCCO2)nn(-c2ccccc2F)c1=O (centres undefined) | -8.2%
CCn1c(=NC(=O)Cc2ccc(C)c(C)c2)sc2cc3c(cc21)OCCO3 | -9.59%
CC(C)(C)c1cc2nc(-c3ccccc3F)cc(C(=O)NC3CC3)n2n1 | -7.68%
Cc1ccc(NC(=O)c2ccc(CSc3nc(Cl)cc(N4CCN(C/C=C/c5ccccc5)CC4)n3)cc2)cc1C | -2.86%
O=C1c2ccccc2C(=O)c2cc(Sc3ccccc3)ccc21 | -6.93%
O=C1OC(C[N+](=O)[O-])C(Cl)=C1Oc1ccccc1 (centres undefined) | 22.9%
CCc1nc2c(OCCOc3ccccc3)cccn2c1N(C)C(=O)c1ccccc1F | -3.16%
CCc1cc2c(=O)c(-c3ccc4c(c3)OCO4)c(C)oc2cc1OC1OC(CO)C(O)C(O)C1O (centres undefined) | -6.86%
Cn1c(=O)[nH]c(=O)c2c1nc(N1CCN(Cc3ccccc3F)CC1)n2Cc1ccccc1 | -1.19%
CCOC(=O)C1=C(C)N=c2s/c(=C\c3ccc(Cl)c(Cl)c3)c(=O)n2C1c1cccs1 (centres undefined) | -4.71%
Cc1cc(OC(=O)c2ccc(OC(C)C)cc2)c([N+](=O)[O-])c(=O)[nH]1 | -0.422%
Cc1ccccc1N(CCCN1C(=O)c2cccc3cccc(c23)C1=O)C(=O)c1ccc([N+](=O)[O-])cc1 | 2.98%
Cc1nc(C2(NCc3csc(-c4ccoc4)n3)CCCC2)no1 | -13.3%
